± gives the standard deviation.
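Also: 1 nM active piRISC with 0.1 nM target library at 33 °C single turnover.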

The test relates to MILI (PIWIL2) piRISC loaded with L1MC piRNA (26 nt). The test can be described thus: pre-steady-state target cleavage rate (min^-1); guide: L1MC piRNA 5'p-UAACUAAAUACUAUGCAAGCUGUAGG; MIWI and MILI are mouse PIWI proteins and EfPiwi is from a freshwater sponge; tags in brackets are library labels; higher = faster piRNA-guided slicing of the target. The following applies: auxiliary factor: 500 nM mouse GTSF1. An outline of the steps: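 The pre-steady-state cleavage rate was calculated from a burst-and-steady-state fit. Data came from Cleave-'n-Seq, in which […] transcribed, DNA-blocked target RNA library was mixed with 1 nM active affinity-purified piRISC carrying one synthetic guide, with or without 500 nM GTSF1 partner protein, in HEPES–potassium acetate buffer at 33 °C for 0–8 or 0–960 min. Uncleaved targets were sequenced and normalised to depth and to weakly complementary targets, three trials were pooled, and k3 was capped at 0.0001 min^-1.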
Turning to UCCUGGAUGAGCUUGCAUAGUAUUUUCAAA, the “pre-steady-state target cleavage rate” value was found to be 0.00959 ± 0.0061.

For UCCUGGAUGUCGAAGCAUAGUAUUUAUUUA, the “pre-steady-state target cleavage rate” value came out at 0.0073 ± 0.0034.

As to UCCUGGAUGUCCUUGCAUAGAUAUUAGUUA, the “pre-steady-state target cleavage rate” value worked out at 0.00447 ± 0.0038.

UCCUGGAACACCUUGCAUAGUAUUUAGAAA: the “pre-steady-state target cleavage rate” value was 0.146 ± 0.031.

For UCCUGGAUCAGCUUGCAUUGAAUUUAGUUA, the “pre-steady-state target cleavage rate” value was found to be 0.0248 ± 0.0084.

As for UCCUGGUACAGCUUGGAUAGAAUUUAGUUA, the “pre-steady-state target cleavage rate” value came to 0.0709 ± 0.025.

On to UCCUGGAUCACCUUGCAUAGUAUUUUCAAA, for which the “pre-steady-state target cleavage rate” value was determined as 0.0586 ± 0.021.

In the case of UCCUGGAUGUCGAAGCAUAGUAUUUAGUAUA, the “pre-steady-state target cleavage rate” value was 0.0394 ± 0.0091.

With UCCUGGAUGUGCUUGCAUGUAUUUAGUUA, the “pre-steady-state target cleavage rate” value turned out to be 0.00502 ± 0.0043.

On to UCCUCCUACAGCUUGCAUAGAUAUUAGUUA, for which the “pre-steady-state target cleavage rate” value was 0.0125 ± 0.0045.

As to UCCUGGAACAGCAUGCAUAGUAUUUAGAAA, the “pre-steady-state target cleavage rate” value is 0.196 ± 0.025.

Turning to UCCUGGAUCAGCUUGCAUAGUAAAAACAAA, the “pre-steady-state target cleavage rate” value turned out to be 0.027 ± 0.0099.

As for UCCUGGUACAGCUUGCUAAGUAUUUAGUAA, the “pre-steady-state target cleavage rate” value amounted to 0.036 ± 0.012.

Take UCCUCCUACAGGAUGCAUAGUAUUUACAAA: the “pre-steady-state target cleavage rate” value came to 0.0521 ± 0.011.

As to UCCUGGAUGUGCUUGCAAAGUAUUUUGUUA, the “pre-steady-state target cleavage rate” value worked out at 0.0179 ± 0.0057.

“UCCUGGAUCAGCUUGCAUAGUUAAAUCAAA [g10:g22:cont:t1A]”: the “pre-steady-state target cleavage rate” value turned out to be 0.00426 ± 0.0036.

Regarding UCCUGGUACAGCUUGCAGUAGUAUUUAGUUA, the “pre-steady-state target cleavage rate” value was 0.00495 ± 0.0037.

With UCCUGGAUGAGCUUGCAUAGUAUAUUGUUA, the “pre-steady-state target cleavage rate” value stood at 0.0743 ± 0.017.

As for UCCUGGAUGACCUUGCAUAGUUUUUAGUUA, the “pre-steady-state target cleavage rate” value was determined as 0.0191 ± 0.0076.

As for UCCUGGUACUCCUUGCAUAGUAUUUAGUUA, the “pre-steady-state target cleavage rate” value came out at 0.217 ± 0.046.

UCCUGCUACAGCUUGCAUCAGUAUUUAGUUA: the “pre-steady-state target cleavage rate” value worked out at 0.015 ± 0.0065.

Turning to UCCUGGAACAGCUUGCAUAGUAUAAAGUAA, the “pre-steady-state target cleavage rate” value was found to be 0.249 ± 0.063.

With UCCUGGUACACCUUGCAUAGUAUUUACAAA, the “pre-steady-state target cleavage rate” value is 0.046 ± 0.018.

In the case of UCCUGGAUCAGCUUGGAUAGUAUUUAGAUA, the “pre-steady-state target cleavage rate” value turned out to be 0.0949 ± 0.016.

On to UCCUCCUACACGAUGCAUAGUAUUUACAAA, for which the “pre-steady-state target cleavage rate” value was determined as 0.122 ± 0.021.

With UCCUGGAUGUCGAAGCAUAGUAUAAAGUUA, the “pre-steady-state target cleavage rate” value worked out at 0.0127 ± 0.0053.

Consider UCCUGGUACAGCUUGCAUAGUUUAUAGUUA, for which the “pre-steady-state target cleavage rate” value came out at 0.0525 ± 0.018.

In the case of UCCUGGAUGACGAUGCAUAGUAUUUACAAA, the “pre-steady-state target cleavage rate” value is 0.0245 ± 0.011.

For the sequence UCCUGGAUGUCGAAUCAUAGUAUUUAGUUA, the “pre-steady-state target cleavage rate” value was 0.00554 ± 0.0026.

As for UCCUGGAUGUGCUUGCAUAGUAUAUAGUUA, the “pre-steady-state target cleavage rate” value turned out to be 0.083 ± 0.014.

For the sequence UCCUGGAUGUGCUAGCAUAGUAUUAAGUUA, the “pre-steady-state target cleavage rate” value was determined as 0.0987 ± 0.014.

With UCCUGGAUGUCCUUGCAUUGUAUUUUGUUA, the “pre-steady-state target cleavage rate” value amounted to 0.0388 ± 0.013.

For UCCUCCUACAGCUUGCAUUCUAUUUACAAA, the “pre-steady-state target cleavage rate” value is 0.0257 ± 0.0099.

UCCUGGAUGUGCUUGCUUAGUAUUUACUUA: the “pre-steady-state target cleavage rate” value was 0.0644 ± 0.015.

Turning to UCCUGGUACAGCUUGGAUUGUAUUUAGUUA, the “pre-steady-state target cleavage rate” value was 0.0395 ± 0.013.

The values are drawn from the supplement of paper PMC10338343.
